Results on 6 molecules are retold here after PubChem BioAssay (NCATS).

Inconclusive results are not listed. Calls of active or inactive are those of the source. Calls come from the whole dose curve; as a rule, active = well fitted curve in the direction sought with a large enough effect; inconclusive = small, poorly fitted or top-dose-only effect, or another doubt; inactive = no such curve, though single readings can be large; an effect the other way counts as inactive or inconclusive.

Test [1] concerns Zika virus NS2B-NS3 protease (linked construct). Kind of test: Primary screen NINDS Rhodamine qHTS for Zika virus inhibitors (AID 1347160). Note: nearly all actives have a fitted effect of over 55% in size. A digest of the protocol:
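In 10 mM Tris-HCl pH 8.0 containing 0.01% Tween 20, linked NS2B-NS3 protease (25 nM final) is exposed to test compounds for 15 min. Cleavage of 1.5 microM Rhodamine110 substrate is tracked by fluorescence over 15 min.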

For test [2], the target named is Calcium and integrin-binding protein 1 (Homo sapiens) (UniProt Q99828). Description: Primary qHTS for Identification of Calcium Integrin Binding Protein 1 (CIB1) Competitor (AID 1508620).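 Note: GST tagged CIB1 binding a fluorescein labelled alphaIIb integrin peptide tracer; top concentration of the series differs between compounds.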 A digest of the protocol:
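Fluorescence polarization competition: GST-tagged CIB1 (1 uM final) preincubated with compound 15 min at room temperature, then FITC-labelled alphaIIb peptide (100 nM final) added. After 15 min at room temperature, polarization read at Ex 480/Em 540.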
(Quantitative high-throughput screening tests each substance at several concentrations.)

Test [3] in a line: Primary qHTS for inhibitors of nuclear receptor binding SET domain protein 2 (NSD2) in an isogenic RCH-ACV NSD2 p.E1099K mutant (9B) (AID 1645876). Note: nearly all actives have a fitted effect of over 70% in size. Note: potency is the fitted concentration of half-maximal effect.
Test [4] can be described thus: Primary qHTS for inhibitors of nuclear receptor binding SET domain protein 2 (NSD2) in an RCH-ACV wild type WT cells (2C) (AID 1645877). Note: nearly all actives have a fitted effect of over 70% in size. Note: potency is the fitted concentration of half-maximal effect.
The target of test [5] is Glutathione peroxidase 1 (Homo sapiens) (UniProt P07203). Description: Primary qHTS Assay for Inhibitors of Recombinant Selenoprotein Glutathione Peroxidase 1 (GPX1) (AID 1845191). Note: nearly all actives have a fitted effect of over 65% in size. A digest of the protocol: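 GR-coupled assay: compounds preincubated 30 min at room temperature with GPX1, then reaction started with CHP; final 10 nM GPX1, 1 mM GSH, 0.5 mM CHP, 0.5 mM NADPH, 100 nM GR, 0.01% BSA, pH 7.5 Tris buffer. NADPH fluorescence (340/450 nm) read at 0 and 15 min.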

The target in test [6] is Phospholipid hydroperoxide glutathione peroxidase GPX4 (Homo sapiens) (UniProt P36969). Kind of test: Primary qHTS Assay for Inhibitors of Recombinant Selenoprotein Glutathione Peroxidase 4 (GPX4) (AID 1845192). Note: nearly all actives have a fitted effect of over 65% in size. The note with it: outcome: dose series up to 50 µM unless noted. A digest of the protocol: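 GR-coupled assay: recombinant GPX4 preincubated 30 min with compound at room temperature; final 200 nM GPX4, 1 mM GSH, 0.5 mM cumene hydroperoxide, 0.5 mM NADPH, 100 nM GR, 0.01% BSA, pH 7.5 Tris. NADPH fluorescence (340/450 nm) read at 0 and 15 min.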

In test [7] the target is Luciferin 4-monooxygenase (Photinus pyralis) (UniProt P08659). Kind of test: Primary firefly luciferase (FLuc) qHTS assay for identification of artifact compounds. (AID 1845220). Note: nearly all actives have a fitted effect of over 60% in size. A digest of the protocol: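 Enzymatic FLuc inhibition assay: compounds pre-exposed to luciferin/ATP (10 uM each) for 15 min, then purified P. pyralis enzyme at 10 nM added. Read-out: luminescence at 5 min.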

Test [8] in a line: Primary fluorescence-based thiol-reactive (MSTI) qHTS assay for identification of artifact compounds. (AID 1845221).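 Note: thiol-reactive compounds lower the probe fluorescence signal; nearly all actives have a fitted effect of over 65% in size.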 A digest of the protocol:
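Curve-fitted percent inhibition (4-parameter Hill) derived from fluorescence, Ex 525/Em 598 nm, scaled with Acetyl-MSTI and MSTI; 1 h incubation at room temperature.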

The test system of test [9] is Nanoluciferase (engineered Oplophorus gracilirostris luciferase). Kind of test: Primary Nanoluciferase (NLuc) qHTS assay for identification of artifact compounds. (AID 1845222).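 Note: NLuc secreted into diluted conditioned medium of S16 cells.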 A digest of the protocol: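 S16 cell supernatant NLuc, 1:55; cpds qHTS; 15 min RT dark; Nano-Glo substrate 1:100, 5 min; luminescence; Hill fit of % inhibition.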
Test [10] concerns C33A. Description: Primary qHTS to identify gynecologic anti-cancer compounds using libraries of approved drugs and bioactive compounds (AID 1345084). Note: nearly all actives have a fitted effect of over 55% in size. Note: potency is the fitted concentration of half-maximal effect. The note with it: Gynecologic cancer cell panel viability, ATPlite luminescence, 48 h; series mostly up to 57.5 µM. A digest of the protocol: (§1)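 Cytotoxicity screen measuring ATP content by luciferase luminescence. Each compound is applied at five concentrations for 48 h at 37 C with 5% CO2.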

The test system of test [11] is CASKI. The test is described as above. The note with it: Gynecologic cancer cell panel viability, ATPlite luminescence, 48 h; series mostly up to 57.5 µM. A digest of the protocol:
as §1
A general note: In ATP-based viability assays light output follows the ATP content of the culture.

Test [12] concerns HeLa. The test is described as above. The note with it: Gynecologic cancer cell panel viability, ATPlite luminescence, 48 h; series mostly up to 57.5 µM. A digest of the protocol: as §1
In test [13] the test system is Zika virus NS2B-NS3 protease (unlinked complex). Kind of test: Primary screen GU Rhodamine qHTS for Zika virus inhibitors: Unlinked NS2B-NS3 protease assay (AID 1347159). Note: nearly all actives have a fitted effect of over 60% in size. A digest of the protocol:
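Percent inhibition derives from the 15-min fluorescence change (ex 480, em 540 nm), normalized to no-enzyme and no-inhibitor wells. Reactions contained 25 nM NS2B-NS3 complex and 1.5 microM substrate in 10 mM Tris-HCl pH 8.0.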

For test [14], the system named is Es-2. Kind of test: Primary qHTS to identify gynecologic anti-cancer compounds using libraries of approved drugs and bioactive compounds (AID 1345084). Note: nearly all actives have a fitted effect of over 55% in size. Note: potency is the fitted concentration of half-maximal effect. The note with it: Gynecologic cancer cell panel viability, ATPlite luminescence, 48 h; series mostly up to 57.5 µM. A digest of the protocol: as §1
Test [15] has as its system Tov112D. The description is as above. The note with it: Gynecologic cancer cell panel viability, ATPlite luminescence, 48 h; series mostly up to 57.5 µM. A digest of the protocol:
as §1

Test [16] deals with Hek293T. The description is as above. The note with it: Gynecologic cancer cell panel viability, ATPlite luminescence, 48 h, control line for the selectivity index; series mostly up to 57.5 µM. A digest of the protocol: as §1
Test [17] has as its system JEG-3. The description is as above. The note with it: Gynecologic cancer cell panel viability, ATPlite luminescence, 48 h; series mostly up to 57.5 µM. A digest of the protocol:
as §1

Test [18] deals with OV90. The test is described as above. The note with it: Gynecologic cancer cell panel viability, ATPlite luminescence, 48 h; series mostly up to 57.5 µM. A digest of the protocol:
as §1

A short description of test [19]: P-glycoprotein substrates identified in KB-8-5-11 adenocarcinoma cell line, qHTS therapeutic library screen (AID 1346987). Note: potency is the fitted concentration of half-maximal effect; nearly all actives have a fitted effect of over 65% in size. A digest of the protocol: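 KB-8-5-11: colchicine-selected sub-line of KB-3-1 over-expressing P-gp; assay medium lacked colchicine. 72 h drug exposure at 37 degree C, CellTiter-Glo.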

Glutathione peroxidase 1 (Homo sapiens), sequence (P07203 whole entry, looked up): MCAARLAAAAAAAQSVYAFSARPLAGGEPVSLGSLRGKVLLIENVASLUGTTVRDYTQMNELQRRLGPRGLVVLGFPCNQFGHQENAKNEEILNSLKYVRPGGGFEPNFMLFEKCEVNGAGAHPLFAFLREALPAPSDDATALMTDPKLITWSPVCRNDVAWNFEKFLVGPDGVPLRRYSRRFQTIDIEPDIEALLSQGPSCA
Phospholipid hydroperoxide glutathione peroxidase GPX4 (Homo sapiens), sequence (P36969 whole entry, looked up): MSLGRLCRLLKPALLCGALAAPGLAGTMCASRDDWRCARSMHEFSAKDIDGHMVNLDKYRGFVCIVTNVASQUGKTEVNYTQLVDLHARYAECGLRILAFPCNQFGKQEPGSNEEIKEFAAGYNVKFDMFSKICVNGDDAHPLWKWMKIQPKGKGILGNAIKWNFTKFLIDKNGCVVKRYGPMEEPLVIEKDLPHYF
Calcium and integrin-binding protein 1 (Homo sapiens), sequence (Q99828 whole entry, looked up): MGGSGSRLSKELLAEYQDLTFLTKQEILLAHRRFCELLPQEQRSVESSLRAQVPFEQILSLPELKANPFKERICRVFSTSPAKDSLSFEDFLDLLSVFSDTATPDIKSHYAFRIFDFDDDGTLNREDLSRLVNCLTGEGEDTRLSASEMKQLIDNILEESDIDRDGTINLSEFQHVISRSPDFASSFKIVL

As to `O=C(/C=C/n1cnc(-c2cc(C(F)(F)F)cc(C(F)(F)F)c2)n1)NNc1cnccn1`, the Potency entry in test [1], in [5], in test [6], in [7], in test [8] and in test [9] was “inactive” throughout. In addition, the Potency result in [10], in test [11] and in test [12] was “inactive” each time. In test [2], the outcome was inactive. For the same molecule, the Potency was 1.63 µM (active) in test [3] and 2.05 µM (active) in [4].

For the molecule `CNc1nc(-c2ccc3c(N)n[nH]c3c2)cc(N2CC(C(=O)NC3CCCCC3)CCC2C)n1` (centres undefined), the Potency entry in [13], in test [1], in test [5], in [6], in [7] and in test [9] was “inactive” each time. Moreover, the Potency entry in [10], in test [11], in test [14], in test [12] and in [15] was “inactive” throughout. Also, in [2], the outcome was inactive. The Potency is 0.578 µM (active) in [3] and 1.15 µM (active) in test [4].

As to `C=C1C(=O)O[C@@H]2[C@H]1[C@H](O)C[C@]1(C)[C@@H](O)CC=C(C)[C@@H]21`, the Potency entry in test [13], in test [1], in [6], in test [7], in test [8] and in test [9] was “inactive” each time. Besides, the Potency result in test [10], in [11], in [14], in test [12], in test [16] and in test [17] was “inactive” in each case. Moreover, the Potency entry in test [18] and in test [15] was “inactive” throughout. The values for the Potency in test [3] and in test [4] were 11.5 µM (active) and 7.28 µM (active), respectively.

`C[C@H](NC(=O)C(C)(C)Oc1ccc(C(F)(F)F)cn1)[C@@H](Cc1ccc(Cl)cc1)c1cccc(C#N)c1`: the Potency in test [19] was 14.6 µM (active); in [3] it was 16.3 µM (active); in test [4], 20.5 µM (active). In addition, the Potency entry in [13], in [1], in [5], in test [6], in [7] and in test [8] was “inactive” each time. In addition, the Potency entry in test [9], in test [10], in [11], in test [14], in test [17] and in test [18] was “inactive” each time. Besides, in [15], the Potency entry is “inactive”. Besides, in test [2], the result was inactive.

For the molecule `COc1ccc2c3ccnc4ccc(=O)n(c2c1)c43`, the Potency entry in test [13], in test [1], in test [5], in test [6], in [7] and in [8] was “inactive” each time. Further, the Potency result in test [9], in [10], in test [17] and in test [18] was “inactive” each time. In test [2], the outcome was inactive. The Potency in [12] was 14.1 µM (active).

As to `CCOC(=O)CCC(=O)O[C@H]1[C@H](O[C@@H]2[C@@H](C)[C@H](O[C@H]3C[C@@](C)(OC)[C@@H](O)[C@H](C)O3)[C@@H](C)C(=O)O[C@H](CC)[C@@](C)(O)[C@H](O)[C@@H](C)C(=O)[C@H](C)CC2(C)O)O[C@H](C)C[C@@H]1N(C)C` (some centres undefined), the Potency entry in test [13], in [1], in [3], in test [4], in [5] and in test [6] was “inactive” throughout. Besides, the Potency result in test [7], in [8], in test [9], in test [10], in test [11] and in [14] was “inactive” in each case. In addition, the Potency entry in [12], in test [16], in test [17], in test [18] and in test [15] was “inactive” throughout. Further, the outcome in test [2] was inactive.
